A selection: hits, their analogues and other compounds. The true share with any hit is near 1.6%.
KCNQ2 block – KCNQ2 (rat) channel inhibition | CHO-K1 KCNQ2, FluxOR thallium flux, 20 min; hits give low values | B-score at 10 µM | hit rate 1.1% among 310,000 | AID 2156;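 active means fluorescence ratio B-score at most minus 3 library SDs, with starting brightness B-score within 2 library SDs, cut at about -5.5 in these data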
KCNQ2 enhance – KCNQ2 (rat) channel potentiation. O88943. CHO-K1 KCNQ2, FluxOR thallium flux fluorescence; hits give high values. B-score at 10 µM. hit rate 0.54% among 310,000;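 active means fluorescence ratio B-score at least 3 SD of library B-scores, with initial fluorescence B-score within 3 of them, cut at about 5.3 in these data; same plate scores as AID 2156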;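 further: B-score of peak minus minimum over baseline fluorescence ratio after K+ and Tl+ stimulus; positive B-score means potentiation of KCNQ2 with more thallium influx and brighter signal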
Kir21 confirm – confirmation of mouse Kir2.1 potassium channel inhibitors; AID 2032; Kir2.1-expressing cells, FluxOR thallium flux fluorescence; hits give low values; shares compounds with KCNQ2 enhance; Tl flux remaining, % of negative control (hits give low values), % at 10 µM; hit rate 41% among 2,300;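 active means Primary-screen hit whose thallium flux fell at least 3 control SD below untreated wells in both duplicates, with normal baseline fluorescence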;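 further: 0% = blank wells without stimulus and 100% = stimulated no-compound controls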
HEK293 Tl flux – parental HEK293 activity in Kir2.1 inhibitor counter-screen; AID 2105; shares compounds with KCNQ2 enhance; hit rate 19% among 2,300; FluxOR signal as % of negative control (100 = no effect), % at 10 µM; parental HEK293 cells, FluxOR thallium flux fluorescence; 0% = unstimulated blank wells;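 active means dye signal at least 3 control SD above or below untreated wells in both duplicates, raw fluorescence within 3, either direction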;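 further: percent is based on the flux ratio of peak minus minimum fluorescence over baseline F0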
CHO-K1 ctr – alters thallium flux in parental CHO-K1 cells, KCNQ2 counter-screen; FluxOR thallium flux fluorescence; zero = vehicle mean+3SD, 100% = vehicle-minus-blank window; shares compounds with KCNQ2 enhance; activity increase over 3SD of controls, % at 10 µM; AID 2282; hit rate 43% among 1,200;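 active means signal rise of at least 3 SD above the untreated control mean, in both duplicate wells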;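 further: counter screen of KCNQ2 potentiator hits so any rise reflects channel-independent effects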
KCNQ1 sel pot – selectivity of KCNQ2 potentiators: effect on human KCNQ1. shares compounds with KCNQ2 enhance. CHO KCNQ1 stable, FluxOR thallium flux fluorescence; beyond 3SD, as % of vehicle-control signal. activation over 3SD threshold, % at 10 µM. hit rate 28% among 1,200. AID 2283;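 active means fluorescence ratio rise of at least 3 SD of vehicle wells above their mean, in both replicate wells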;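 further: 0% = vehicle mean plus 3 SD and 100% = vehicle minus unstimulated blank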
Target sequence (P51787 whole entry, looked up): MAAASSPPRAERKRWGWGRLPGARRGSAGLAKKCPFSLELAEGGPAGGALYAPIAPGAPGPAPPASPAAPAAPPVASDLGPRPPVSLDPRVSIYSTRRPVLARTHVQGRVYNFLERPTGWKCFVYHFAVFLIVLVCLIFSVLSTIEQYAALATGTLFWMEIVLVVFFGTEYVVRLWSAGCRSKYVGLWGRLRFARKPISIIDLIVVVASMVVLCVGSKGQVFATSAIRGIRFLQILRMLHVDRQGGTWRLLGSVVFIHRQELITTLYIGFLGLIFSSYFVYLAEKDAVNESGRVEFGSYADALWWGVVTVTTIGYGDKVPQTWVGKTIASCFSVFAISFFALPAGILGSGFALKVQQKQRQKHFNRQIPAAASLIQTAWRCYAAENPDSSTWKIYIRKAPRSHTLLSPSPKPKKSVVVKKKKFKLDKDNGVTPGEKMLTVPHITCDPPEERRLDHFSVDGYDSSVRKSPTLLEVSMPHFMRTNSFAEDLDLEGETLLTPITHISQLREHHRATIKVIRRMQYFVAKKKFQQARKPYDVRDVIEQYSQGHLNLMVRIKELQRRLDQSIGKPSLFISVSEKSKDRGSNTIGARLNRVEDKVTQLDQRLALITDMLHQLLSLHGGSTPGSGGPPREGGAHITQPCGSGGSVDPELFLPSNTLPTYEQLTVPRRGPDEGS
KCNQ2 pot conf – rat KCNQ2 channel potentiator confirmation | AID 2287 | potentiation, less the hit threshold, % at 10 µM | hit rate 68% among 1,200 | CHO-KCNQ2 cells, FluxOR thallium flux fluorescence | shares compounds with KCNQ2 enhance;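 active means fluorescence ratio rising 3 SD or more over the vehicle control mean in both replicates, plus primary screen hit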;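 further: peak minus minimum thallium fluorescence divided by baseline after K/Tl stimulus; 0% = vehicle mean plus 3 SD and 100% = vehicle minus unstimulated blank difference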
Kir21 spec – mouse Kir2.1 off-target activity of KCNQ2 potentiators; shares compounds with KCNQ2 enhance; HEK293 Kir2.1, FluxOR thallium flux fluorescence; activity over 3SD threshold, % at 10 µM; hit rate 2% among 1,200; AID 2345;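 active means fluorescence ratio rise of at least 3 SD above the vehicle-control mean, seen in both replicates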;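 further: 0% = vehicle mean plus 3 SD and 100% = vehicle minus no-stimulus blank window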
KCNQ2 W236L pot – KCNQ2 potentiators acting on retigabine-insensitive rat KCNQ2 W236L mutant; shares compounds with KCNQ2 enhance; CHO KCNQ2-W236L, automated patch clamp current; current increase over 3SD of negative controls (%), hits give high values, % at 25 µM; hit rate 10% among 940; AID 2558;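 active means current increase at least 3 SD of the untreated controls above them in both duplicate recordings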
Active calls of the source: *; i = inactive; / = no result shown.

SMILES | KCNQ2 block | KCNQ2 enhance | Kir21 confirm | HEK293 Tl flux | others
O=C(CSc1ccc(F)cc1)Nc1ccc(N2CCOCC2)cc1 | i | 0.06 | / | /
COc1ccc(CNCc2ccc3ccccc3c2)c(OC)c1 | i | 4.5 | 24%* | i
CCCOP(=O)(c1ccc(N(C)C)cc1)C(O)c1c(Cl)cccc1Cl (centres undefined) | i | 0.59 | / | /
COc1ccc(CNC(=O)C2CCC(CNS(=O)(=O)c3cccs3)CC2)cc1 (centres undefined) | i | 0.05 | / | /
Cc1ccc(Cn2c(=N)n(CC(O)COc3ccccc3)c3ccccc32)cc1 (centres undefined) | i | / | 32%* | i
COc1ccc(NC(=O)C2CCCN2C(=O)OC(C)(C)C)cc1 (centres undefined) | i | 0.25 | / | /
CCN(c1ccc(NC(=O)c2cccc(S(=O)(=O)N3CCN(C)CC3)c2)cc1)C(C)C | i | 0.02 | / | /
Cc1ccc(CS(=O)Cc2ccc(C(=O)NCc3ccccc3Br)o2)cc1 (centres undefined) | i | / | / | /
Cc1ccc(-c2ocnc2C(=O)Nc2ccccc2C(=O)N2CCCC2)cc1 | i | 0.17 | / | /
O=S1(=O)CCC(N=Cc2cc(Br)ccc2O)C1 (centres undefined) | i | 6.4* | i | i | CHO-K1 ctr=21*;KCNQ1 sel pot=-19;KCNQ2 pot conf=22*;Kir21 spec=-15;KCNQ2 W236L pot=i
COc1ccc(C(C(=O)NC(C)(C)C)N(C(=O)CCC(=O)Nc2cc(C)on2)c2c(C)cccc2C)cc1 (centres undefined) | i | / | / | /
Cn1c(=O)n(CC(N)=O)c(=O)c2c1nc(Br)n2Cc1ccccc1 | i | 0.07 | / | /
O=C(NC(=S)Nc1nc(-c2ccc(Br)cc2)cs1)c1ccco1 | i | 5.1 | / | /
Cc1ccc(S(=O)(=O)NCCC(=O)N2CCC(Cc3ccccc3)CC2)cc1 | i | 5.3* | i | i | CHO-K1 ctr=13*;KCNQ1 sel pot=-22;KCNQ2 pot conf=-19;Kir21 spec=-35;KCNQ2 W236L pot=i
Cc1ccc(NC(=O)C2CCC(N3C(=O)C4CCCCC4C3=O)CC2)cc1 (centres undefined) | i | / | / | /
CN(C)c1ccc(C(=S)N2CCN(S(=O)(=O)c3ccccc3)CC2)cc1 | i | 0.07 | / | /
CCn1c(=O)c(C(=O)NCc2ccc(OC)cc2)c(O)c2ccccc21 | i | / | / | /
Cc1ccccc1OCC(=O)Nc1cccc(Cl)c1C | i | 0.3 | / | /
Cc1nc(Cl)c(C#N)cc1-c1ccccc1 | i | 1.4 | / | /
CCCCN(C(=O)CCn1c(=O)oc2ccccc21)c1ccccc1 | i | / | 49%* | i
C=CCn1c(SCC(N)=O)nc2scc(-c3ccc(C)o3)c2c1=O | i | 5.3* | i | 195%* | CHO-K1 ctr=22*;KCNQ1 sel pot=-17;KCNQ2 pot conf=25*;Kir21 spec=-26;KCNQ2 W236L pot=i
CCOC(=O)N1CCN(C(=O)CN(C)S(=O)(=O)c2ccc(OCC)cc2)CC1 | i | 0.65 | / | /
Oc1c(Cl)cc(Cl)cc1/C=N/c1nccs1 | i | 9.1* | i | i | CHO-K1 ctr=-18;KCNQ1 sel pot=126*;KCNQ2 pot conf=34*;Kir21 spec=-22;KCNQ2 W236L pot=14%*
Cc1cccc(N2CCN(C(=O)CNC(=O)c3cccc([N+](=O)[O-])c3)CC2)c1C | i | / | i | i
CCOc1ccc(Nc2nc(N)c3ccccc3n2)cc1 | i | 0.08 | 50%* | i
SMILES | KCNQ2 block | KCNQ2 enhance | Kir21 confirm | HEK293 Tl flux | others
Cc1ccc(CCC(=O)Nc2ccc(C#N)cc2)o1 | i | / | / | /
COc1cccc(CNc2cc(CSc3ccc(Cl)cc3)nc(C)n2)c1 | i | / | 54%* | i
CCCCCCCCCCOC(=O)Cn1c(COc2cccc(C)c2)[n+](C)c2ccccc21 | i | 0.86 | i | i
COc1cc(C(=O)NCC(c2ccco2)N2CCOCC2)cc(OC)c1OC (centres undefined) | i | / | / | /
COc1cc(OC)c(OC)cc1/C=N/NC(=O)CCc1c(C)n[nH]c1C | i | 0.21 | / | /
O=c1c2ccccc2[nH]c(=S)n1Cc1ccccc1 | i | 0.43 | / | /

Screening results (PubChem BioAssay)
